The supplement of paper PMC6331611
± gives the standard deviation of the averaged measurements. The full ranking holds about 1,600 compounds; the median of “normalized intracellular growth (luminescence, IQM-normalized) in RAW264.7 macrophages” is about 1, and the lowest 2% start at about 0.43. The sample as a whole holds a higher share of the lowest values than the screen did.

Tested on: Salmonella enterica serovar Typhimurium SL1344
Experiment: normalized intracellular growth (luminescence, IQM-normalized) in RAW264.7 macrophages (fraction of plate interquartile mean); higher = more bacterial growth (less inhibition)
Details: 10 µM

Structure (SMILES) | normalized intracellular growth (time point: T3 (3 h)) | normalized intracellular growth (time point: Tfinal (~6 h))
CCN(CC)CCOc1ccc2c(c1)C(=O)c1cc(OCCN(CC)CC)ccc1-2 | 1 ± 0.035 | 1 ± 0.021
CC1(C)S[C@@H]2[C@H](N3C(=O)[C@@H](c4ccccc4)NC3(C)C)C(=O)N2[C@H]1C(=O)O | 1 ± 0.031 | 0.974 ± 0.056
Cc1c(OCC(F)(F)F)ccnc1C[S@@+]([O-])c1nc2ccccc2[nH]1 | 0.98 ± 0.076 | 1.18 ± 0.11
CCN(CC)CCNC(=O)c1ccc(NC(C)=O)cc1 | 1.03 ± 0.065 | 1 ± 0.12
NCCCC(O)(P(=O)(O)O)P(=O)(O)O | 0.994 ± 0.083 | 1.12 ± 0.14
Nc1ncnc(Nc2ccc(Cl)cc2)n1 | 1.1 ± 0.074 | 0.945 ± 0.42
CCC(=O)Oc1ccc2c(c1)CC[C@@H]1[C@@H]2CC[C@]2(C)[C@@H](OC(=O)CC)CC[C@@H]12 | 0.977 ± 0.092 | 0.934 ± 0.089
O=C(CCCN1CCC(O)(c2ccc(Br)cc2)CC1)c1ccc(F)cc1 | 0.391 ± 0.23 | 1.28 ± 0.14
O=c1[nH]cc(F)c(=O)[nH]1 | 0.731 ± 0.089 | 0.153 ± 0.006
O=C(NCc1ccccc1)OCCO | 1.24 ± 0.071 | 1.33 ± 0.083
COc1cc2c3cc1Oc1cc(ccc1O)C[C@@H]1c4c(cc(OC)c(O)c4Oc4ccc(cc4)C[C@@H]3N(C)CC2)CC[N+]1(C)C | 0.937 ± 0.083 | 0.976 ± 0.16
CC1CCc2cc(F)cc3c(=O)c(C(=O)O)cn1c23 (centres undefined) | 0.937 ± 0.026 | 0.389 ± 0.025
CCn1cc(C(=O)O)c(=O)c2cnc(N3CCNCC3)nc21 | 0.974 ± 0.034 | 0.533 ± 0.082
CCCCCCCCCCOc1cc2c(O)c(C(=O)OCC)cnc2cc1OCC | 0.942 ± 0.08 | 0.973 ± 0.13
CCn1cc(C(=O)O)c(=O)c2cc(F)c(N3CCNCC3)cc21 | 1.07 ± 0.028 | 1.19 ± 0.029
FCOC(C(F)(F)F)C(F)(F)F | 1.01 ± 0.052 | 0.806 ± 0.18
O=C(O)CN(CCN(CC(=O)O)CC(=O)O)CC(=O)O.[Na+].[Na+].[Na+] | 1.03 ± 0.021 | 1.54 ± 0.093
CC(=O)c1ccc2c(c1)N(CCCN1CCN(CCO)CC1)c1ccccc1S2 | 1.04 ± 0.024 | 0.807 ± 0.11
O=C(N[C@H](CO)[C@H](O)c1ccc([N+](=O)[O-])cc1)C(Cl)Cl | 0.927 ± 0.049 | 0.163 ± 0.022

Structure (SMILES) | normalized intracellular growth (time point: T3 (3 h)) | normalized intracellular growth (time point: Tfinal (~6 h))
NCCC[C@H](N)C(=O)O | 0.972 ± 0.048 | 0.966 ± 0.13
CC(=O)N(CC(O)CO)c1c(I)c(C(=O)NCCO)c(I)c(C(=O)NCC(O)CO)c1I (centres undefined) | 0.938 ± 0.063 | 1.17 ± 0.091
CC(O)CC(C)(C)O (centres undefined) | 1.05 ± 0.086 | 0.769 ± 0.19
COc1ccc(C[C@H](N)C(=O)N[C@H]2[C@@H](O)[C@H](n3cnc4c(N(C)C)ncnc43)O[C@@H]2CO)cc1 | 0.993 ± 0.058 | 1.05 ± 0.16
CCCCC(CC)CN=C(N)N=C(N)NCCCCCCNC(N)=NC(N)=NCC(CC)CCCC (centres undefined) | 0.994 ± 0.063 | 1.1 ± 0.035
CCC/C=C\C=C/C(=O)N[C@@H](CC(N)=O)C(=O)NC(CC(N)=O)C(=O)N[C@@H](C(=O)N[C@H](CCCN)C(=O)N[C@@H](C(=O)N[C@@H](C(=O)N[C@@H](C(=O)N[C@H](C(=O)N[C@@H](Cc1ccccc1)C(=O)N[C@H](CCCN)C(=O)NC(C(=O)N[C@H](C(=O)NC(C(=O)NCC(=O)N[C@@H](CC(C)C)C(=O)N[C@H](C)C(=O)NC(C(=O)O)C1CCC(O)C(Cl)C1)C1CCC(O)CC1)[C@H](C)O)C1CCC(O)CC1)[C@H](C)O)C1CCC(O)CC1)C1CCC(O)CC1)[C@H](C)O)C1CCC(O)CC1 (some centres undefined) [RAMOPLANIN [A2 shown; 2mM]] | 0.984 ± 0.051 | 1.17 ± 0.15
Nc1ccc(S(=O)(=O)O)cc1.Nc1ccc(S(=O)(=O)O)cc1.[Zn] | 1.01 ± 0.047 | 1.15 ± 0.099
OCc1ccccn1 | 1.02 ± 0.06 | 0.892 ± 0.1
CC(=O)OC1CC2CCC1(C)C2(C)C (centres undefined) | 1.011 ± 0.01 | 1.14 ± 0.018
COc1ccc(Cc2cnc(N)nc2N)cc1OC | 0.784 ± 0.028 | 0.17 ± 0.021
CCCCC1=NC2(CCCC2)C(=O)N1Cc1ccc(-c2ccccc2-c2nnn[nH]2)cc1 | 1.06 ± 0.014 | 1.14 ± 0.22
CCCCCN(C)CCC(O)(P(=O)(O)O)P(=O)(O)O | 0.886 ± 0.014 | 0.0897 ± 0.012
CC(O)(CC(=O)O)CC(=O)O | 0.971 ± 0.034 | 1.02 ± 0.061
C[C@]12CCC(=O)C=C1CC[C@@H]1[C@@H]2[C@@H](O)C[C@@]2(C)[C@H]1CC[C@]2(O)C(=O)COP(=O)(O)O | 0.9812 ± 0.0046 | 0.999 ± 0.047
NS(=O)(=O)c1ccc(C(=O)O)cc1 | 1.006 ± 0.0098 | 0.964 ± 0.076
O=C1C2CC3CC1CC(O)(C3)C2 | 1 ± 0.017 | 1.06 ± 0.065
CCCc1nc(C(C)(C)O)c(C(=O)OCc2oc(=O)oc2C)n1Cc1ccc(-c2ccccc2-c2nnn[nH]2)cc1 | 1 ± 0.026 | 0.855 ± 0.39
C=C1CC[C@H](O)C/C1=C/C=C1\CCC[C@]2(C)[C@@H]([C@H](C)/C=C/[C@H](C)C(C)C)CC[C@@H]12 | 1.04 ± 0.059 | 1.2 ± 0.086
